We go through 3 compounds from PubChem BioAssay (NCI).

About 83,000 compounds went through this panel and 20% of them were active in at least one assay; those are over-represented in the sample as a whole.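 Single-dose data. Exposure time 48 hours. Values below 10 considered active.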 The source made the active and inactive calls.

Some test systems named below: SN12C renal; UO-31 renal; TK-10 renal; ACHN renal; CAKI-1 renal; A498 renal; CCRF-CEM leukemia; MOLT-4 leukemia; SR leukemia.
What all share (test): NCI-60 one-dose screen, 48 h (100 = growth as untreated, 0 = no growth, -100 = all killed)
What all share (conditions): 10 µM unless noted

As for `Cc1ccc(Cn2c(N3CCC(C(=O)NCc4cccs4)CC3)nc3ccccc32)cc1`, the growth with SN12C renal was 87.9% (inactive); with UO-31 renal it was 65% (inactive); in the experiment on TK-10 renal it was 95.7% (inactive); with ACHN renal, 98.5% (inactive); with CAKI-1 renal it was 89.1% (inactive); in the experiment on A498 renal it was 62.4% (inactive). Also, the growth with CCRF-CEM leukemia was 8.48% (active); in the experiment on MOLT-4 leukemia it was 21.6% (inactive); in the experiment with SR leukemia, -37% (active).
As for `CC(=O)c1ccc(Cc2ccc(C(C)=O)s2)s1`, the growth in the experiment on SN12C renal was 98% (inactive); in the experiment with UO-31 renal, 88.2% (inactive); in the experiment with TK-10 renal it was 94.9% (inactive); in the experiment on ACHN renal, 100% (inactive); in the experiment with CAKI-1 renal, 96.4% (inactive); in the experiment with A498 renal, -68.7% (active). The growth in the experiment on CCRF-CEM leukemia was 95.5% (inactive); in the experiment on MOLT-4 leukemia, 83.2% (inactive); in the experiment with SR leukemia it was 89.4% (inactive).
Consider `CCc1ccc(CNCC(O)c2ccccc2)cc1` (configuration not stated), for which the growth is 76.4% (inactive) in the experiment with SN12C renal; 34.6% (inactive) in the experiment with UO-31 renal; 80.7% (inactive) with TK-10 renal; 72.2% (inactive) with ACHN renal; 66.4% (inactive) with CAKI-1 renal; 67.8% (inactive) in the experiment on A498 renal. The growth with CCRF-CEM leukemia is 28.7% (inactive); with MOLT-4 leukemia it was 19.2% (inactive); in the experiment with SR leukemia it was 3.88% (active).
